PAFAH1B3 FP inh: blocks human PAF acetylhydrolase 1B catalytic subunit 3; 0.28% of 340,000 active; inhibition, % at 3.39 µM; recombinant PAFAH1B3, FP-rhodamine probe, fluorescence polarization; Q15102;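 active = inhibition above the screen-wide average of all tested compounds plus 3 SD, cut at about 25% in these data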
PAFAH2 FP inh: inhibitors of human PAFAH2; 0.99% of 340,000 active; inhibition, % at 3.39 µM; recombinant PAFAH2, FP-rhodamine activity probe, fluorescence polarization; Q99487;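 active = inhibition above the mean over all tested compounds plus 3 SD, cut at about 30% in these data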;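 note: inhibitors block probe labeling of enzyme so polarization drops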
pPAFAH inh: pPAFAH (human) enzyme inhibition; recombinant pPAFAH, FP-rhodamine probe fluorescence polarization; inhibition, % at 3.39 µM; 1.5% of 330,000 active; AID 463082;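 active = inhibition above the mean inhibition across the screen plus 3 SD, cut at about 25% in these data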;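 note: inhibitors block binding of the rhodamine activity-based probe so polarization drops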
ZTA DNA inh: ZTA (EBV) inhibition in EBNA-1 counter-screen | P03206 | ZTA-DNA binding, fluorescence polarization | inhibition, % at 11 µM | 0.15% of 320,000 active | AID 2234; in the data active = inhibition above about 33%
Target sequence (P03206 whole entry, looked up): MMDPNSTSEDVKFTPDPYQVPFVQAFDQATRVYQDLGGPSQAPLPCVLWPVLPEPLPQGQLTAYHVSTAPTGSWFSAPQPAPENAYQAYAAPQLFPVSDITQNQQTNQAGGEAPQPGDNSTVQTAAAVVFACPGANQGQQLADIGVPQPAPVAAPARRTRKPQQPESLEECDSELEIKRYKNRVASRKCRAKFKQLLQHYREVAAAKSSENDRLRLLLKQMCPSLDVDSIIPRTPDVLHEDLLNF
PAFAH1B2 inh: PAFAH1B2 (human) inhibition. inhibition, % at 3.39 µM. recombinant PAFAH1B2, FP-rhodamine activity probe, fluorescence polarization. 1.2% of 340,000 active. AID 492953;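 active = inhibition above the mean of all tested compounds plus 3 SD, cut at about 24% in these data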
EBNA-1 inh: blocks EBNA-1 binding to DNA; EBNA-1 DNA binding, fluorescence polarization; 0.34% of 300,000 active; inhibition, % at 14.8 µM; in the data active = inhibition above about 28%
Large screens that a line does not name were inactive. Most compounds without a hit are left out; they make up all but 2.9% or so of the library.

O=C(Cc1ccc(Br)cc1)Nc1ncc([N+](=O)[O-])s1	PAFAH1B2 inh 35.1
CO[C@H]1C=CO[C@@]2(C)Oc3c(C)c(O)c4c(O)c(c(C=NN5CCN(C)CC5)c(O)c4c3C2=O)NC(=O)C(C)=CC=C[C@H](C)[C@H](O)[C@@H](C)[C@@H](O)[C@@H](C)[C@H](OC(C)=O)[C@@H]1C	pPAFAH inh 31
CN(C)c1ccc(/C=C2\Oc3ccc(C#Cc4cccc(N)c4)cc3C2=O)cc1	none (no result: ZTA DNA inh, EBNA-1 inh)
CCCCCCCCCCCCN1[C@@H](CC(C)=O)c2cc(C(F)(F)F)ccc2S1(=O)=O	none
CC(C)Oc1ccc(S(=O)(=O)N2CCOCC2)cc1NC(=O)Cc1c(F)cccc1Cl	none
O=C(O)COc1ccccc1/C=C1\SC(=O)N(Cc2ccc(F)cc2)C1=O	none
CCOC(=O)C1=C(O)C(=O)N(C2CCCCC2)C1	none
O=C1NN(c2cccc(Br)c2)C(=O)/C1=C\c1ccc(O)cc1	none
O=S(=O)(NCc1ccccc1Cl)c1cccs1	none
COc1ccc(N2CCN(C(=O)c3cn(CC4CCCCC4)nn3)CC2)cc1	pPAFAH inh 28
CC(NS(=O)(=O)c1ccccc1Cl)C1CC2CCC1C2 (configuration not stated)	PAFAH1B2 inh 26
CSCCC(NS(=O)(=O)c1ccc(Cl)cc1)C(=O)OCc1c(Cl)cccc1Cl (configuration not stated)	PAFAH1B2 inh 27
Cc1ccc(C)n1NC(=O)c1ccccc1O	pPAFAH inh 32
CCOc1ccc(CCNC(=O)COC(=O)/C=C/c2ccco2)cc1OCC	none
O=C(COC(=O)C1=COCCO1)Nc1ccccc1OC(F)F	none
CCC12OC(=N)C(C#N)(C1C)C(C#N)(C#N)C(c1ccccc1)O2 (configuration not stated)	none
CC(NC(=O)c1ccccc1NS(=O)(=O)c1ccc(CCC(=O)O)cc1)c1ccccc1 (configuration not stated)	PAFAH1B2 inh 28.0
CCOC(=O)N/N=C/c1ccc(OCCSc2ccc(Cl)cc2)c(OCC)c1	none
O=C(CC1SC(=O)N(c2ccccc2)C1=O)Nc1ccc(Br)cc1 (configuration not stated)	pPAFAH inh 32 (no result: PAFAH1B3 FP inh, PAFAH2 FP inh, PAFAH1B2 inh)
CN1C(=O)/C(=C/c2ccc(-c3ccccc3[N+](=O)[O-])o2)SC1=Nc1ccc(Cl)c(C(=O)O)c1	PAFAH2 FP inh 31, pPAFAH inh 29
CC(C)NC(=O)COC(=O)/C=C/c1ccco1	none
O=C(O)CCCCN1C(=O)/C(=C\c2ccc(OCc3ccccc3)c(OCc3ccccc3)c2)SC1=S	none
COC(=O)c1ccc(CC(=O)c2c(C)cc(O)cc2O)o1	pPAFAH inh 34
C[C@H](CO)N1C[C@H](C)[C@@H](CN(C)C(=O)Nc2ccc(C(F)(F)F)cc2)Oc2c(NC(=O)Nc3ccc4c(c3)OCO4)cccc2C1=O	PAFAH1B2 inh 61 (no result: ZTA DNA inh, EBNA-1 inh)
COc1ccc(Cl)cc1NC(=O)COC(=O)c1c(-c2ccccc2)noc1C	none (no result: EBNA-1 inh)
CCC(=O)Nc1cccc(C(=O)OCC(=O)c2ccccc2Cl)c1	PAFAH2 FP inh 40.9
Cc1ccc(NC(=O)COC(=O)c2ccc(-n3cccn3)cc2)cc1C	none (no result: EBNA-1 inh)
COc1ccc(-n2nnnc2SCC(=O)c2ccc(O)c(O)c2)cc1	pPAFAH inh 29.8
Oc1oc(-c2cccc3ccccc23)nc1/C=N/c1nccs1	none
O=C(CN(C(=O)c1csnn1)c1ccc(Cl)cc1)NCCc1ccccc1	none
O=C(O)c1ccc(N/N=C/c2ccc(-c3ccc(Br)cc3)o2)cc1	pPAFAH inh 27
Cc1ccc(S(=O)(=O)N2[C@@H](c3ccc(Br)cc3)C(C(=O)O)=CC[C@H]2c2ccc3c(c2)OCO3)cc1	PAFAH1B2 inh 72 (no result: ZTA DNA inh, EBNA-1 inh)
O=C(Nc1ccc(-c2nc3ccccc3s2)cc1)C1=COCCO1	EBNA-1 inh 43

High-throughput results (PubChem BioAssay)
